Only some compounds are listed: those with a hit (about 9.3% of all), similar ones and a draw of the others.
ELG1 DNA repair = qHTS screen for small molecules that inhibit ELG1-dependent DNA repair in human embryonic kidney (HEK293T) cells expressing luciferase-tagged ELG1. HEK293T ELG1-luciferase reporter, luminescence, 16 h; DNA damage induced by 5-fluorouridine. Potency, µM (doses to about 46.1 µM), without a hit: at the highest dose activity change, negative = inhibition, hits mostly inhibitors. 2.3% of 330,000 active; also: % is scaled to controls: 0 for no effect and ±100 for the full control effect; nearly all actives have a fitted effect of over 55% in size
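HEK293T cells expressing luciferase-tagged ELG1 (2,000/well) received 5-Fluorouridine plus compound or DMSO for 16 hr at 37 °C. Luciferase was read by ONE-Glo luminescence after 30 min at room temperature.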
FLuc counter = qHTS profiling assay for firefly luciferase inhibitor/activator using purifed enzyme and Km concentrations of substrates (counterscreen for miR-21 project); 6.9% of 360,000 active; purified FLuc, Km substrates, luminescence inhibition; Potency, µM (titrated, usually from 57.5 µM), inactives show at the highest dose activity change, negative = inhibition, hits mostly inhibitors; AID 588342, 2011; Luciferin 4-monooxygenase (Photinus pyralis), P08659;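 also: plate controls were vehicle for no effect and reference inhibitor for full effect; nearly all actives have a fitted effect of over 55% in size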
Target sequence (P08659 whole entry, looked up): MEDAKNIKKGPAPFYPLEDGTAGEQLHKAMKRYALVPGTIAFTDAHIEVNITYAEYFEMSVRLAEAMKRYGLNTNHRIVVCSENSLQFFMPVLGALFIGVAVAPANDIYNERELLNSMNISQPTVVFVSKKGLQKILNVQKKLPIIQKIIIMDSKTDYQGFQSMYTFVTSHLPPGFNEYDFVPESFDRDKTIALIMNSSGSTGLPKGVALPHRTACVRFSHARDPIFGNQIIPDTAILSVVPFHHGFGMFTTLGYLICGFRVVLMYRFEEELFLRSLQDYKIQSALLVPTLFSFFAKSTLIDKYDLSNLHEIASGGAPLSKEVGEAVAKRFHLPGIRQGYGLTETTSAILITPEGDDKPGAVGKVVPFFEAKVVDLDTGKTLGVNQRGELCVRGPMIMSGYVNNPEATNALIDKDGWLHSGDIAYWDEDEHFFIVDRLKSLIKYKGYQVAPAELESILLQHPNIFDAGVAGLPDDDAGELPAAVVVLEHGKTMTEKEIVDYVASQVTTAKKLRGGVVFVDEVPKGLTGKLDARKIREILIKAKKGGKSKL
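Purified P. pyralis luciferase (10nM final) with 10uM D-luciferin and 10uM ATP (Km levels) in 50mM Tris acetate pH 7.5, 10mM Mg acetate, 0.01% Tween-20, 0.05% BSA; qHTS 6-point titration, ~60 µM downward; luminescence read.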
ELG1 genotoxic = qHTS screen for small molecules that induce genotoxicity in human embryonic kidney (HEK293T) cells expressing luciferase-tagged ELG1; HEK293T ELG1-luciferase reporter, luminescence, 16 h; Potency, µM (top dose mostly 46 µM), for inactives: at the top dose activity change, positive = activation, usual class: activators; 1.3% of 330,000 active; also: % of control where 0% means no effect; nearly all actives have a fitted effect of over 60% in size
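DMSO vehicle served as control against compound-treated ELG1-luciferase HEK293T cells; exposure lasted 16 hr at 37 °C and 5% CO2, followed by ONE-Glo luminescence detection after 30 min.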
SMN2 splice enh = qHTS Assay for Enhancers of SMN2 Splice Variant Expression. HEK293 SMN2-luciferase splicing reporter, luminescence, 30-36 h. Potency, µM (doses to about 46.1 µM), inactives show at the highest dose activity change, positive = activation, usual class: activators. 2.8% of 210,000 active. AID 1458, 2008; also: % of control where 0% means no effect; nearly all actives have a fitted effect of over 55% in size
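qHTS luciferase splicing reporter: luminescence rises when SMN2 exon 7 is included in transfected HEK293 cells. Compound exposure lasted 30-36 h at 37C, with 4.5 mM final sodium butyrate as control, followed by a ONE-Glo read.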
NPC1 promoter act = qHTS Assay for NPC1 Promoter Activators; Huh7 NPC1 promoter luciferase reporter, 24 h; Potency, µM (titrated, usually from 9.22 µM), for inactives: at the top dose activation, usual class: activators; 2.4% of 320,000 active; AID 485313, 2010; also: % of control where 0% means no effect; nearly all actives have a fitted effect of over 60% in size
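In 1536-well qHTS, Huh7 cells harboring an NPC1 promoter–luciferase construct received compound for 24 h; activation was quantified by luminescence following luciferase reagent addition.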
Rab9 promoter act = qHTS Assay for Rab9 Promoter Activators; Huh7 Rab9 promoter-luciferase reporter, luminescence, 24 h; Potency, µM (doses to about 9.22 µM), for the others: at the top dose activation, negative = inhibition, usual class: activators; 2.8% of 320,000 active; AID 485297, 2010; also: % of control where 0% means no effect; nearly all actives have a fitted effect of over 60% in size
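Luminescence from Amplite-detected luciferase (10 minutes, ambient) reports Rab9 promoter activation. Before that, stable Rab9-luciferase Huh7 cells (1500/well, reduced-serum OP-MEM I plus 10% FBS) were exposed to compound for 24 hours at 37C.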
An asterisk follows results filed as active. Calls follow the shape of the dose curve; as a rule, active = well fitted curve in the direction sought with a large enough effect; inconclusive = small, poorly fitted or top-dose-only effect, or another doubt; inactive = no such curve, though single readings can be large; an effect the other way counts as inactive or inconclusive. Potency is read from the fitted curve at half-maximal effect.

Screening N#C/C(=C(/O)c1ccc(F)cc1)c1nc2ccccc2s1 returned ELG1 DNA repair -7%, FLuc counter 9.5µM*, ELG1 genotoxic -2%, SMN2 splice enh -35%, NPC1 promoter act 2.5µM* and Rab9 promoter act 2.5µM*.
`NNC(=O)c1oc2nc(-c3cccs3)cc(-c3ccco3)c2c1N` gave ELG1 DNA repair inconclusive, FLuc counter -2%, ELG1 genotoxic 3%, NPC1 promoter act 1% and Rab9 promoter act -4%.
For N#Cc1cc2c(nc1SCC(=O)Nc1sc3c(c1C#N)CCC3)CCCC2 the results were ELG1 DNA repair 23%, FLuc counter 4%, ELG1 genotoxic 14%, SMN2 splice enh 16%, NPC1 promoter act inconclusive and Rab9 promoter act inconclusive.
`Fc1ccc(Nc2nnc(C(F)(F)F)s2)cc1Cl` gave ELG1 DNA repair inconclusive, FLuc counter -14%, ELG1 genotoxic -18%, NPC1 promoter act -6% and Rab9 promoter act -8%.
`O=C(NCCNC(=O)c1ccc(Br)o1)c1ccc(Br)o1` gave ELG1 DNA repair inconclusive, FLuc counter 3%, ELG1 genotoxic -1%, NPC1 promoter act 1% and Rab9 promoter act 9%.
For O=C(Nc1cccnc1)c1cc(F)c(F)cc1Cl the results were ELG1 DNA repair 2%, FLuc counter -1%, ELG1 genotoxic -3%, SMN2 splice enh 0%, NPC1 promoter act -4% and Rab9 promoter act -9%.
Screening COc1ccccc1N1CCN(Cc2nc(N)nc(Nc3ccc(C)c(Cl)c3)n2)CC1 returned ELG1 DNA repair 15µM*, FLuc counter 2%, ELG1 genotoxic -31%, SMN2 splice enh -55%, NPC1 promoter act -8% and Rab9 promoter act -24%.
Screening CN1CCSc2ccc(C(=O)Nc3cc(F)ccc3F)cc21 returned ELG1 DNA repair inconclusive, FLuc counter 2.1µM*, ELG1 genotoxic 2.6µM*, NPC1 promoter act 1.3µM* and Rab9 promoter act 0.89µM*.
For Cc1ccc(CN2CCN(CC(C)C)C(CCO)C2)s1 (configuration not stated) the results were ELG1 DNA repair inconclusive, FLuc counter 17µM*, ELG1 genotoxic inconclusive, NPC1 promoter act 25% and Rab9 promoter act inconclusive.
`CCOc1ccc(NC(=O)c2ccccc2O)cc1` gave ELG1 DNA repair inconclusive, FLuc counter 0.54µM*, ELG1 genotoxic inconclusive, SMN2 splice enh 3.2µM*, NPC1 promoter act 1.4µM* and Rab9 promoter act 1.6µM*.
`Cc1ccc(C(=O)/C=C/Nc2cccc([N+](=O)[O-])c2)o1` gave ELG1 DNA repair inconclusive, FLuc counter 5.4µM*, ELG1 genotoxic inconclusive, SMN2 splice enh 14µM*, NPC1 promoter act inconclusive and Rab9 promoter act 3.2µM*.
Screening COc1ccc(Sc2nc(-c3ccccn3)ncc2OC)cc1 returned ELG1 DNA repair 15µM*, FLuc counter -8%, ELG1 genotoxic -7%, SMN2 splice enh -74%, NPC1 promoter act -6% and Rab9 promoter act -9%.
`COc1ccccc1NC(=S)NNC(=O)c1nn(C)c(C)c1Br` gave ELG1 DNA repair inconclusive, FLuc counter 15µM*, ELG1 genotoxic 7%, SMN2 splice enh 22%, NPC1 promoter act 14% and Rab9 promoter act 0%.
CCOC(=O)c1c(NC(=O)C2c3ccccc3Oc3ccccc32)sc(C)c1CC was read as FLuc counter -4% and SMN2 splice enh -25%.
`CCCCn1c(=O)n(C)c(=O)c2c(C(F)(F)F)cc(-c3ccncc3)nc21` gave ELG1 DNA repair 15µM*, FLuc counter -1%, ELG1 genotoxic -6%, SMN2 splice enh 21%, NPC1 promoter act -1% and Rab9 promoter act -5%.
For Cc1cc(C(=O)CSc2nnnn2-c2ccccc2)c(C)n1-c1ccc2c(c1)OCO2 the results were ELG1 DNA repair -3%, FLuc counter 1%, ELG1 genotoxic 17%, SMN2 splice enh -90%, NPC1 promoter act -3% and Rab9 promoter act -3%.
`Cc1cc(C)cc(N2CCn3c2nc2c3c(=O)n(CCc3ccccc3)c(=O)n2C)c1` gave FLuc counter 2%.
Cc1cc(C)c(NC(=O)CCS(=O)(=O)c2cc3c(cc2Cl)NC(=O)CO3)c(C)c1 was read as FLuc counter 5%.
For COc1cccc(CNC(=O)c2cccc(NC(=O)C3=C(C)OCCS3)c2)c1 the results were ELG1 DNA repair inconclusive, FLuc counter inconclusive, ELG1 genotoxic -6%, NPC1 promoter act -2% and Rab9 promoter act 6%.
Screening S=C(NCc1ccco1)Nc1ccc(Br)cc1Cl returned ELG1 DNA repair 10%, FLuc counter 27µM*, ELG1 genotoxic inconclusive, SMN2 splice enh 9%, NPC1 promoter act 30% and Rab9 promoter act inconclusive.
Cc1ccc(NC(=O)c2oc3ccccc3c2NC(=O)C2CCCCC2)cc1 was read as FLuc counter 0%.
Screening O=S(=O)(Nc1cccc(-c2nc3cccnc3s2)c1)c1cccs1 returned ELG1 DNA repair inconclusive, FLuc counter inconclusive, ELG1 genotoxic 10%, NPC1 promoter act 5% and Rab9 promoter act 23%.
For CN(Cc1cccc(C(F)(F)F)c1)Cc1nc(-c2cnccn2)no1 the results were ELG1 DNA repair 10%, FLuc counter 0%, ELG1 genotoxic 3%, NPC1 promoter act -5% and Rab9 promoter act 2%.
For CN1CCN(c2ccnc(-c3ccccc3C(F)(F)F)n2)CC1 the results were SMN2 splice enh -27%.
`COc1ccc(NC(=O)NCCC2=CCCCC2)cc1` gave ELG1 DNA repair inconclusive, FLuc counter inconclusive, ELG1 genotoxic inconclusive, SMN2 splice enh 13µM*, NPC1 promoter act 4µM* and Rab9 promoter act 2.8µM*.
